# Shown is part of a subset that was picked to be rich in the strongest signals.
# Columns and labels:
# Test in all cases: glycan array binding signal (z-score within array); higher = stronger binding
# Conditions in all cases: glycan notation: IUPAC condensed, linker removed
# [1] = biological target: Gal6P(b1-4)GlcNAc
# In short: (§1)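 Negative Z-scores can be read as non-binding. The Z-score is calculated within each array and then averaged across arrays of one protein sequence at different concentrations or buffers and across linkers. Arrays, 3228 in all, were curated from the Consortium for Functional Glycomics database and kept only where the protein sequence was available.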
# [2] = biological target: GlcA3S(b1-3)Gal(b1-4)GlcNAc(b1-2)Man
# In short: as §1
# [3] = biological target: GlcNAc(a1-4)Gal(b1-4)GlcNAc(b1-3)Gal(b1-4)[Fuc(a1-3)]GlcNAc(b1-3)Gal(b1-4)[Fuc(a1-3)]GlcNAc
# In short: as §1
# [4] = biological target: GlcNAc(b1-3)Gal(b1-4)GlcNAc(b1-2)[GlcNAc(b1-3)Gal(b1-4)GlcNAc(b1-6)]Man(a1-6)[GlcNAc(b1-3)Gal(b1-4)GlcNAc(b1-2)Man(a1-3)]Man(b1-4)GlcNAc(b1-4)GlcNAc
# In short: as §1
# [5] = biological target: GlcNAc(b1-3)Gal(b1-4)GlcNAc(b1-3)Gal(b1-4)GlcNAc
# In short: as §1
# [6] = biological target: GlcNAc(b1-3)Gal(b1-4)GlcNAc(b1-3)Gal(b1-4)GlcNAc(b1-2)Man(a1-3)[GlcNAc(b1-3)Gal(b1-4)GlcNAc(b1-3)Gal(b1-4)GlcNAc(b1-2)Man(a1-6)]Man(b1-4)GlcNAc(b1-4)GlcNAc
# In short: as §1
# [7] = biological target: GlcNAc(b1-3)Gal(b1-4)GlcNAc(b1-3)Gal(b1-4)GlcNAc(b1-3)Gal(b1-4)GlcNAc(b1-2)Man(a1-3)[GlcNAc(b1-3)Gal(b1-4)GlcNAc(b1-3)Gal(b1-4)GlcNAc(b1-3)Gal(b1-4)GlcNAc(b1-2)Man(a1-6)]Man(b1-4)GlcNAc(b1-4)[Fuc(a1-6)]GlcNAc
# In short: as §1
# [8] = biological target: GlcNAc(b1-3)Gal(b1-4)GlcNAc(b1-3)Gal(b1-4)GlcNAc(b1-3)Gal(b1-4)GlcNAc(b1-2)[GlcNAc(b1-3)Gal(b1-4)GlcNAc(b1-3)Gal(b1-4)GlcNAc(b1-3)Gal(b1-4)GlcNAc(b1-6)]Man(a1-6)[GlcNAc(b1-3)Gal(b1-4)GlcNAc(b1-3)Gal(b1-4)GlcNAc(b1-3)Gal(b1-4)GlcNAc(b1-2)Man(a1-3)]Man(b1-4)GlcNAc(b1-4)[Fuc(a1-6)]GlcNAc
# In short: as §1
# [9] = biological target: GlcNAc(b1-3)Gal(b1-4)GlcNAc(b1-3)Gal(b1-4)GlcNAc(b1-3)Gal(b1-4)GlcNAc(b1-3)Gal(b1-4)GlcNAc(b1-2)[GlcNAc(b1-3)Gal(b1-4)GlcNAc(b1-3)Gal(b1-4)GlcNAc(b1-3)Gal(b1-4)GlcNAc(b1-3)Gal(b1-4)GlcNAc(b1-6)]Man(a1-6)[GlcNAc(b1-3)Gal(b1-4)GlcNAc(b1-3)Gal(b1-4)GlcNAc(b1-3)Gal(b1-4)GlcNAc(b1-3)Gal(b1-4)GlcNAc(b1-2)Man(a1-3)]Man(b1-4)GlcNAc(b1-4)[Fuc(a1-6)]GlcNAc
# In short: as §1
# [10] = biological target: GlcNAc(b1-3)Gal(b1-4)GlcNAc(b1-3)Gal(b1-4)GlcNAc(b1-3)GalNAc
# In short: as §1
# [11] = biological target: GlcNAc(b1-4)GlcNAc(b1-4)GlcNAc(b1-4)GlcNAc(b1-4)GlcNAc(b1-4)GlcNAc
# In short: as §1
# [12] = biological target: Man(a1-2)Man(a1-2)Man(a1-6)[Man(a1-3)]Man
# In short: as §1
# [13] = biological target: Man(a1-2)Man(a1-3)[Man(a1-2)Man(a1-6)]Man(a1-6)[Man(a1-2)Man(a1-2)Man(a1-3)]Man
# In short: as §1
# [14] = biological target: Neu5Ac(a2-3)Gal(b1-3)GalNAc(b1-4)[Neu5Ac(a2-3)]Gal(b1-4)Glc
# In short: as §1
# [15] = biological target: Neu5Ac(a2-3)Gal(b1-3)GalNAc(b1-4)[Neu5Ac(a2-8)Neu5Ac(a2-3)]Gal(b1-4)Glc
# In short: as §1
# [16] = biological target: Neu5Ac(a2-3)Gal(b1-3)GlcNAc(b1-2)Man
# In short: as §1
# [17] = biological target: Neu5Ac(a2-3)Gal(b1-3)[Neu5Ac(a2-6)]GalNAc
# In short: as §1
# [18] = biological target: Neu5Ac(a2-3)Gal(b1-4)GlcNAc(b1-2)[Neu5Ac(a2-3)Gal(b1-4)GlcNAc(b1-6)]Man(a1-6)[Neu5Ac(a2-3)Gal(b1-4)GlcNAc(b1-2)Man(a1-3)][GlcNAc(b1-4)]Man(b1-4)GlcNAc(b1-4)GlcNAc
# In short: as §1
# [19] = biological target: Neu5Ac(a2-3)Gal(b1-4)GlcNAc(b1-3)Gal(b1-4)GlcNAc(b1-3)Gal(b1-4)GlcNAc(b1-2)Man(a1-3)[Neu5Ac(a2-3)Gal(b1-4)GlcNAc(b1-3)Gal(b1-4)GlcNAc(b1-3)Gal(b1-4)GlcNAc(b1-2)Man(a1-6)]GalNAc
# In short: as §1
# [20] = biological target: Neu5Ac(a2-6)Gal(b1-4)GlcNAc(b1-3)Gal(b1-4)GlcNAc(b1-3)Gal(b1-4)GlcNAc(b1-2)Man(a1-3)[Neu5Ac(a2-6)Gal(b1-4)GlcNAc(b1-3)Gal(b1-4)GlcNAc(b1-3)Gal(b1-4)GlcNAc(b1-2)Man(a1-6)]GalNAc
# In short: as §1
# [21] = biological target: Neu5Ac(a2-6)GlcNAc(b1-4)GlcNAc
# In short: as §1
# [22] = biological target: Neu5Ac(a2-8)Neu5Ac(a2-3)[GalNAc(b1-4)]Gal(b1-4)Glc
# In short: as §1
# [23] = biological target: Neu5Ac(a2-8)Neu5Ac(a2-8)Neu5Ac(a2-3)[Gal(b1-3)GalNAc(b1-4)]Gal(b1-4)Glc
# In short: as §1
# [24] = biological target: Neu5Gc(a2-3)Gal(b1-4)Glc
# In short: as §1
# [25] = biological target: Neu5Gc(a2-8)Neu5Gc(a2-3)Gal(b1-4)GlcNAc(b1-3)Gal(b1-4)GlcNAc
# In short: as §1
binder,measurement,setting,value
"MPA (Maclura pomifera), P18674 (protein) GVTFDDGAYTGIREINFEYNSETAIGGLRVTYDLNGMPFVAEDHKSFITGFKPVKISLEFPSEYIVEVSGYVGKVEGYTVIRSLTFKTNKQTYGPYGVTNGTPFSLPIENGLIVGFKGSIGYWLDYFSIYLSL",glycan array binding signal (z-score),[1],-0.561
same,glycan array binding signal (z-score),[2],-0.571
same,glycan array binding signal (z-score),[3],-0.148
same,glycan array binding signal (z-score),[4],5.1
same,glycan array binding signal (z-score),[5],-0.233
same,glycan array binding signal (z-score),[6],3.5
same,glycan array binding signal (z-score),[7],5.73
same,glycan array binding signal (z-score),[8],4.46
same,glycan array binding signal (z-score),[9],0.56
same,glycan array binding signal (z-score),[10],-0.343
same,glycan array binding signal (z-score),[11],-0.082
same,glycan array binding signal (z-score),[12],-0.161
same,glycan array binding signal (z-score),[13],-0.215
same,glycan array binding signal (z-score),[14],-0.301
same,glycan array binding signal (z-score),[15],-0.179
same,glycan array binding signal (z-score),[16],1.21
same,glycan array binding signal (z-score),[17],0.304
same,glycan array binding signal (z-score),[18],-0.334
same,glycan array binding signal (z-score),[19],3.56
same,glycan array binding signal (z-score),[20],6.71
same,glycan array binding signal (z-score),[21],-0.39
same,glycan array binding signal (z-score),[22],-0.273
same,glycan array binding signal (z-score),[23],-0.044
same,glycan array binding signal (z-score),[24],-0.156
same,glycan array binding signal (z-score),[25],-0.219

# — the supplement of paper PMC8728848
